Cruzain Triton – blocks cruzain activity in presence of Triton detergent. P25779. purified cruzain, Z-FR-AMC fluorescence, 0.01% Triton. Potency, µM, most hits filed as inhibitors. hit rate 0.43% among 200,000. AID 1478; further: nearly all actives have a fitted effect of over 40% in size
Target sequence (P25779 123-467 limits assumed): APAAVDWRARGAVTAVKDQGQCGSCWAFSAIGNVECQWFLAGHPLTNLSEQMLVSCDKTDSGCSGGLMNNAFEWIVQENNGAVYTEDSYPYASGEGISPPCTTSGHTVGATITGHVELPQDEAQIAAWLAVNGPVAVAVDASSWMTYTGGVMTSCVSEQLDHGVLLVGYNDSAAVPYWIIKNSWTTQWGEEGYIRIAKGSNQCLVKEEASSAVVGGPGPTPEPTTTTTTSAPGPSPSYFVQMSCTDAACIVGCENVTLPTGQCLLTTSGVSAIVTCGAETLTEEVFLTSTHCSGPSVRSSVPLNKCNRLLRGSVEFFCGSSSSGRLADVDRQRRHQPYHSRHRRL
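Cruzain (1.5 nM) preincubated 15 min at RT with compound in 100 mM sodium acetate pH 5.5, 5 mM DTT, 0.01% Triton X-100. Reaction started with 2 uM Z-FR-AMC; AMC fluorescence (ex 360/em 450 nm) change over 60 s gave rate.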
Cruzain inh noDet – cruzain (T. cruzi) inhibition without detergent. AID 1476. Potency, µM, actives largely listed as inhibitors. purified cruzain, Z-FR-AMC fluorescence, no detergent. hit rate 2.3% among 200,000; further: nearly all actives have a fitted effect of over 40% in size
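Purified cruzain at 1.5 nM, pre-incubated 15 min with compound at room temperature in 100 mM sodium acetate pH 5.5, 5 mM DTT, 0.00005% Triton X-100. Reaction started with 2 uM Z-FR-AMC; AMC fluorescence increase over 60 s gives rate.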
Hits are given with their value; i = inactive; ? = inconclusive. Shown are actives, neighbours in structure and some others; about 2.6% of the full set was active somewhere. The call rests on the fitted dose curve; in most records, active means well fitted curve in the direction sought with a large enough effect; inconclusive means small, poorly fitted or top-dose-only effect, or another doubt; inactive means no such curve, though single readings can be large; an effect the other way counts as inactive or inconclusive.

SMILES	Cruzain Triton	Cruzain inh noDet
CC1=C(c2ccc(C(C)C)cc2)S(=O)(=O)N=C1N1CCC(C(=O)NCc2ccccc2)CC1	i	i
O=C(Nc1c(C(=O)N2CCN(c3ccccc3F)CC2)oc2ccccc12)c1ccc(Br)o1	i	?
CC(=O)Nc1nonc1-c1nnc(SCC(=O)Nc2cccc(F)c2)n1-c1ccccc1	i	i
CCCNC(=O)CSc1cn(CC(=O)N2CCCCCC2)c2ccccc12	i	i
COc1ccc(NC(=O)C2CCN(S(=O)(=O)c3cc(-c4noc(C)n4)ccc3C)CC2)cc1	i	i
CC(C)CC(NC(=O)c1ccc(Cl)cc1)C(=O)OCC(=O)c1ccc2c(c1)NC(=O)CO2 (stereo unspecified)	i	20µM
CCc1nnc(NC(=O)CN2C(=O)/C(=C/c3cc(OC)c(OC)c(OC)c3)SC2=S)s1	?	i
CCNC(=O)COC(=O)CNC(=O)c1cc(Cl)cc([N+](=O)[O-])c1	7.9µM	7.9µM
Cc1ccc(NC(=O)C2CCN(S(=O)(=O)c3ccc4[nH]c(=O)ccc4c3)CC2)cc1C	i	i
O=C1NC(=O)/C(=C\c2ccccc2Oc2ccc(F)c(F)c2)S1	i	25µM
COc1ccc(-n2c(SCC(=O)Nc3nnc(C)s3)nc3c([nH]c4ccccc43)c2=O)cc1	i	i
Cc1cccc(-n2c(C)cc(/C=C3\C(=N)N4N=C(CC(C)C)SC4=NC3=O)c2C)c1	i	?
O=[N+]([O-])c1ccc(CSc2nc3ccccc3[nH]2)cc1	i	i
COc1cc(OC)c2c(-c3cccc(-c4ccc(OC)c(F)c4)c3)cc(=O)oc2c1	i	32µM
CCN(CC)S(=O)(=O)c1ccc2c(c1)N(CC(=O)NCCc1ccc(OC)c(OC)c1)C(=O)CO2	i	i
O=c1oc(Nc2cccc(F)c2)nc2ccccc12	i	i
CN(C(=O)CSc1nc2ccc(NC(=O)COc3ccc(F)cc3)cc2s1)c1ccccc1	i	i
COc1ccc(Cn2c(O)c(C=Nc3ccc(C)cc3)c3ccccc3c2=O)cc1	i	12.6µM
CC(=O)c1c(C)[nH]c(C(=O)Nc2nc(-c3ccc(-c4ccccc4)cc3)cs2)c1C	i	10µM
Clc1ccc(C2=C3CCCCn4c(-c5ccccc5)c[n+](c43)C2)cc1	i	?
COc1cc(/C=c2\sc3n(c2=O)C(c2ccccc2)C(c2ccccc2)=NN=3)ccc1O (stereo unspecified)	i	15.8µM
O=C(N/N=C\c1cn(-c2ccccc2)nc1-c1ccccc1)c1ccc2c(c1)OCO2	i	20µM
O=C(Nc1nc(=O)c2ccccc2s1)c1ccc(F)cc1	i	?
O=C(Nc1nc(-c2ccc3c(c2)OCCO3)cs1)c1ccc(S(=O)(=O)N2CCCCC2)cc1	i	13µM
Fc1ccc(Cn2ccc(-c3cnc(-c4ccccc4)s3)n2)cc1	i	i
SMILES	Cruzain Triton	Cruzain inh noDet
CN(C)c1ccc(C(=S)N2CCN(c3ccccc3)CC2)cc1	i	i
C=CCn1c(SCn2nnc3ccccc3c2=O)nc2scc(-c3cccs3)c2c1=O	i	7.9µM
Cc1cc(C)c(-c2cc(NC(=O)CSc3nncn3C)n(-c3ccccc3)n2)cc1C	i	?
CCOc1ccc(S(=O)(=O)Nc2ccc3c(c2)c(C(C)=O)c(C)n3S(=O)(=O)c2ccc(OCC)cc2)cc1	i	?
Cc1nc2ncnn2c(C)c1CCC(=O)NCc1ccc(Cl)cc1	i	i
CCOc1ccccc1N(CC)C(=O)c1cc2c(=O)[nH]c3ccc(C)cc3c2s1	i	i
COc1ccc(CCNC(=O)c2ccc3c(c2)N(Cc2c(F)cccc2Cl)C(=O)CS3)cc1OC	i	i
O=C1N=C(N2CCN(c3ccccc3)CC2)S/C1=C/c1cccs1	i	i
CCOc1ccc(N(CC)C(=O)Cn2cnc3sc(C)c(S(=O)(=O)N4CCN(c5ncccn5)CC4)c3c2=O)cc1	i	i
c1ccc(-c2nnc(-c3ccccn3)nc2NC2CCCCC2)cc1	i	i
Cc1cccc(NC(=O)CS(=O)(=O)c2cccc3nsnc23)c1	i	i
COc1ccc(-c2noc(-c3nnn(-c4ccc(C)cc4C)c3C)n2)cc1	i	i
CC1CCCCN1S(=O)(=O)c1ccc(C(=O)Nc2ccccc2-c2nc3ccccc3[nH]2)cc1 (stereo unspecified)	i	?
Cc1ccccc1NC(=O)c1sc2nc(-c3cc4ccccc4oc3=O)[nH]c(=O)c2c1C	i	i
CCCOc1cccc(C(=O)N2CCCCC2CCN2CCCCC2)c1 (stereo unspecified)	i	i
COc1ccc(-c2nn(-c3ccccc3)cc2/C=N/NC(=O)c2ccc(Br)o2)cc1	i	25µM
C=CCNC(=O)c1cc2c(=O)n3cc(C)ccc3nc2nc1NCC1CCCO1 (stereo unspecified)	22µM	?
COc1ccc(-c2coc3cc(O)ccc3c2=O)c(O)c1O	i	i
Cc1ccc(C)c(Cn2c(=O)n(CCCC(=O)NCCc3ccc(Cl)cc3)c(=O)c3ccccc32)c1	i	i
CCOC(=O)c1ccc(NC(=O)C2CCN(S(=O)(=O)Cc3ccccc3)CC2)cc1	i	i
Cc1cc(-c2csc(N)n2)c(C)n1CCc1ccccc1	i	4µM
Cc1cc(C)nc(N/N=C/C=C/c2ccccc2)n1	i	i
O=C(Nc1ccccc1C(F)(F)F)Nc1c[nH]c(=O)[nH]c1=O	i	i
COc1cc(OC)c2c(-c3cccc(-c4ccc(C(C)=O)cc4)c3)cc(=O)oc2c1	i	?
COc1ccc(-c2cc(-c3ccccc3)c(C#N)c(SCC(O)CS(=O)(=O)Cc3ccc(Cl)cc3)n2)cc1 (stereo unspecified)	i	?
SMILES	Cruzain Triton	Cruzain inh noDet
O=C(NCCN1C(=O)S/C(=C\c2ccc(Cl)cc2)C1=O)c1ccc(F)c(S(=O)(=O)N2CCOCC2)c1	i	?
Cc1cc(C)c2nc(SCC(=O)Nc3ccc(S(=O)(=O)N4CCCC4)cc3)c(C)cc2c1	i	13µM
CC(C)CC(C(=O)OCC(=O)Nc1ncc(Cl)cc1Cl)N1C(=O)c2ccccc2C1=O (stereo unspecified)	i	?
CCC(=O)Nc1ccc(NC(=S)NC(=O)c2cc3ccccc3o2)cc1	i	i
N#Cc1ccc(NC(=O)Nc2ccc(Cl)cc2)cc1	i	10µM
CCOc1ccc(Nc2cc(C)nc3nncn23)cc1	i	i
Cc1ccc(-n2nc3c(c2NC(=O)/C=C\c2ccc4c(c2)OCO4)CSC3)c(C)c1	i	25µM
COc1ccc(CNC(=O)CCCCCn2c(=O)[nH]c3ccccc3c2=O)cc1	i	i
CC(C)(C)c1ccc(C(=O)Nc2ccc(C=C(C#N)C#N)cc2)cc1	i	31.6µM
CC(=O)c1ccc(NC(=O)c2cnc(N3CCCC3)nc2C)cc1	i	i
CCc1ccc(C2=Nn3c(nnc3-c3cccs3)SC2)cc1	i	i
COc1cccc(OCC(=O)NNC(=O)c2ccc(-c3ccccc3)cc2)c1	i	25µM
CCOC(=O)c1c(-c2ccccc2)oc2ccc(NS(=O)(=O)c3ccc(C)cc3)cc12	i	?
O=C1CSC2(C(=O)N(Cc3ccccc3F)c3ccccc32)N1c1ccc(F)cc1 (stereo unspecified)	i	i
O=C(N/N=C/C=C\c1ccccc1[N+](=O)[O-])c1ccccn1	i	i
Nc1c(-c2cccs2)cnn1-c1nc(-c2ccc(F)cc2)cs1	i	i
Oc1ccccc1C(Sc1nc2ccccc2s1)Sc1nc2ccccc2s1	i	i
Cc1csc(NC(=O)CSc2nnc(NC(=O)COc3ccccc3)s2)n1	i	7.9µM
